The nature of this assay: inhibitors of VEEV TC-83 cytopathic effect, confirmation, Vero cells (AID 588727). Conditions: VEEV TC-83 cytopathic effect inhibition, at 20 µM.
Where [1] appears, read: stronger effect = higher value unless noted.

The campaign covered roughly 350,000 compounds. About 450 (0.13%) were called active. How the calls were made is not given here. Not all results are given here. Potency and affinity values are given separately.

In general, inhibition refers to the share of the control response that was lost under treatment.

Take `COc1ccc(OCc2cc(C(=O)NCC(C)(C)N3CCOCC3)no2)c(Cl)c1`: under setting [1], the inhibition was 2.39% (inactive). As to `OC(COCc1cccs1)CN1CCN(c2cccc(Cl)c2)CC1` (stereo not given), the inhibition result under setting [1] is “inactive”. On the same count and under the same terms, for `Cc1ccc(/C=C/C(=O)c2ccccc2)cc1` the value was “inactive”; for `Cc1ccc(C(=O)C=CC=Cc2ccccc2)cc1`, “inactive”.

With `CCCCn1cnc2c(SCc3ccccc3Cl)nc(N)nc21`, the inhibition under setting [1] is 6.5% (inactive). For the compound `Cn1cnc2c(SCc3ccccc3)ncnc21`, the inhibition result under setting [1] is “inactive”. On the same count and under the same terms, next, `CC(C)Cn1cnc2c(SCc3ccccc3Cl)nc(N)nc21`: 9.3% (inactive); `OCCn1cnc2c(SCc3ccccc3)ncnc21`: 6.32% (inactive). Regarding `CCC(C(=O)NCCCN1CCCC1=O)n1c2ccccc2c2nc(=O)cc(C)n21` (stereo not given), the inhibition result under setting [1] is “inactive”. `CC(C)C(C)NC(=O)CN1C(=O)NC(C)(c2ccc3ccccc3c2)C1=O` (stereo not given): the inhibition result under setting [1] was “inactive”. Still for that read-out and setting: for `Cc1cc(SCC(=O)Nc2ncc(Cl)cc2Cl)nc2ccccc12` the value was 0.95% (inactive). On to `COCCn1c(SCC(=O)Nc2ccc(Cl)cn2)nc2ccccc21`, for which the inhibition under setting [1] was 2.54% (inactive). With `CC(Sc1nnc(-c2ccccc2)c(-c2ccccc2)n1)C(=O)Nc1ncc(Cl)cc1Cl` (stereo not given), the inhibition under setting [1] is 0.85% (inactive). Turning to `COc1ccc(-n2c(SC(C)C(=O)Nc3ncc(Cl)cc3Cl)nc3ccccc32)cc1` (stereo not given), the inhibition under setting [1] is 8.08% (inactive).

In the case of `CCN(CC)S(=O)(=O)c1ccc(NN=c2c(=O)c3ccccc3c2=O)cc1`, the inhibition under setting [1] is 0.93% (inactive). Same read-out and setting: for `CCOC(=O)C1(CCOC)CCN(C(=O)Cc2ccsc2)CC1` the value was 0.57% (inactive).

For `CCOC(=O)c1cn(Cc2ccccc2)nc1-c1ccccc1`, the inhibition entry under setting [1] is “inactive”. `Cc1cc(/C=N\NC(=O)c2cccs2)c(C)n1-c1ccc2ncccc2c1`: under setting [1], the inhibition was 11.1% (inactive). As to `Cc1cccc(-n2c(C)cc(/C=N\NC(=O)c3ccco3)c2C)c1`, the inhibition under setting [1] is 1.2% (inactive). Take `COCCOC1CCN(C(=O)c2cc(COc3ccc(F)cc3F)on2)CC1`: the inhibition under setting [1] is 1.37% (inactive). Regarding `CCOC(=O)c1c2c(c(=S)n(-c3ccccc3)c1N)CCC2`, the inhibition was 4.5% (inactive) (stronger effect = higher value) and 3.38% (measured here: 10K pilot screen inhibition, stronger effect = higher value). With `CCOC(=O)c1c(SC)n(-c2ccccc2)c(=S)n(-c2ccccc2)c1=O`, under setting [1], the inhibition is 0.87% (inactive). Regarding `COc1ccc(CSC(=N)N)cc1[N+](=O)[O-]`, the inhibition under setting [1] was 4.91% (inactive). For the compound `CCOc1ccc(CSC(=N)N)cc1[N+](=O)[O-]`, the inhibition under setting [1] was 9.41% (inactive). As for `Nc1nc(N)nc(-c2cccc(Cl)c2)n1`, under setting [1], the inhibition is 1.28% (inactive). Same read-out and setting: for `COc1ccccc1CN1CCN(C(=O)c2cccc3ccccc23)CC1` the value was “inactive”; for `Cc1cc2occ(CC(=O)Nc3nccs3)c2cc1C(C)C`, 0.63% (inactive); for `Cc1ccc2c(CC(=O)Nc3nc(C)cs3)coc2c1`, 5.51% (inactive). Take `Cc1c(N(C)S(=O)(=O)c2cccc(C(=O)NCC3CCCO3)c2)c(=O)n(-c2ccccc2)n1C` (stereo not given): under setting [1], the inhibition was 1.98% (inactive).

(Values after PubChem BioAssay AID588727 (Southern Research Specialized Biocontainment Screening …, 2011).)
